This is a sample that favours compounds with a hit; in the whole collection about 3.9% have one here.
CF NFkB inh = inhibitors of PAF-induced NF-kB signaling, primary screen, cell-based, GFP fluorescence, uHTS; KKLEB NF-kB-GFP reporter, GFP fluorescence overnight; inhibition, % at 5 µM; 360,000 tested, 0.86% active; AID 588850, 2011;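 active = at least 50% inhibition at 5 µM, scaled per plate between neutral and stimulator controls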;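 note: PAF is a Pseudomonas aeruginosa culture filtrate used as stimulus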
Peg3 promoter = Peg3 promoter-driven luciferase inhibitors, primary screen, cell-based, HeLa, luciferase luminescence | HeLa PEG-Prom luciferase reporter, overnight | 360,000 tested, 1.7% active | inhibition, % at 20 µM;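 active = inhibition of at least 50% at 20 µM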
HIF-2a inh = HIF-2a reporter inhibitors, primary screen, luminescence, 786-0 RCC cells; 786-0 RCC cells HIF-2a reporter, luciferase luminescence, overnight; inhibition, % at 18.8 µM; 360,000 tested, 0.72% active; AID 624352, 2012;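 active = inhibition of the luminescence signal of 40% or more relative to plate controls, in a single-dose primary screen at 18.75 µM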
TWEAK-Fn14 inh = inhibitors of TWEAK-Fn14 signaling, primary screen, luciferase reporter cells, uHTS; TWEAK-stimulated Fn14 reporter cells, luciferase luminescence, 8 h; inhibition, % at 10 µM; 360,000 tested, 2% active; in the data active = inhibition above about 50%
TROY signal inh = inhibitors of TROY-driven NF-kB signaling, primary screen, Q293 LMP1-TROYcd cells, NF-kB luciferase, uHTS | Q293 LMP1-TROYcd NF-kB luciferase reporter, 4 h | AID 1347056, 2019 | 360,000 tested, 0.98% active | inhibition, % at 10 µM;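 active = compounds whose plate-normalised and pattern-corrected inhibition of the luciferase reporter signal at the single screening dose is 50% or more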
KKLEB tox = cytotoxicity in KKLEB CF airway cells, primary screen, cytotoxicity control for CF NF-kB inhibitor project, cell-based, uHTS, fluorescence assay plates; KKLEB CF airway cells viability, ATPlite luminescence, overnight; active compounds read low; cells stimulated with P. aeruginosa culture filtrate; 360,000 tested, 0.36% active; activity change (cytotoxicity), % at 5 µM;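 active = corrected activity change at or below -50% at 5 µM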
Numbers stand for hits; – = inactive; · = no result given; ! = repeats disagree.

SMILES	CF NFkB inh	Peg3 promoter	HIF-2a inh	TWEAK-Fn14 inh	TROY signal inh	KKLEB tox
COc1cccc(O)c1CN1CCC(C(=O)Nc2ccc(-c3cccc(C)c3)cc2)CC1	–	105.6	–	–	–	–
O=C(COc1ccc(Cl)cc1Cl)Nc1ccccc1F	–	–	–	54.6	–	–
O=[N+]([O-])/C=C\c1ccc(N2CCOCC2)cc1	–	–	55	53	53	–
CCOC(=O)c1c(NC(=O)CC2Nc3cc(C)c(C)cc3NC2=O)sc(C)c1C (centres undefined)	–	–	–	–	–	–
O=S(=O)(Nc1nc2ccccc2nc1Nc1cccc(S(=O)(=O)N2CCCCC2)c1)c1ccccc1	65	69	–	77	68	-61
COc1cc(N2CCCC2)c(OC)cc1/C=C(/C#N)c1ccc(Br)cc1	–	52.7	–	–	–	–
O=C(Nc1ccc2nc3n(c(=O)c2c1)CCCCC3)c1ccccc1[N+](=O)[O-]	–	–	–	–	–	–
Cc1nc2ccccc2n1CCOc1ccc([N+](=O)[O-])cc1	–	–	–	–	–	–
CC(=O)c1c(C)[nH]c(C(=O)CSc2nnc(-c3ccccc3)o2)c1C	–	–	–	96	–	–
COc1cc2ccnc(C=O)c2cc1OC	85.7	–	–	55.9	–	–
O=C(Nc1cccc(NC(=O)c2ccc([N+](=O)[O-])o2)c1)c1ccco1	–	57	–	–	–	–
Cn1cnc([N+](=O)[O-])c1S(=O)(=O)c1ccc(Cl)cc1	–	104	–	–	–	–
CCOc1ccc(NS(=O)(=O)c2ccc(N)cc2)cc1	–	–	–	–	–	–
CC(=O)OCc1cc(-c2nc3ccccc3[nH]c2=O)nn1-c1ccc(Cl)cc1	–	–	–	–	–	–
O=Cc1ccc2cccnc2n1	–	–	–	–	–	–
CC(C)(C)NC(=O)COC(=O)c1ccccc1Nc1ccc(SC(F)F)cc1	–	–	–	55	–	–
CC(C)c1ccc(NC2CCCN(C(=O)c3ccc4nccnc4c3)C2)cc1 (centres undefined)	–	–	–	–	–	–
COc1ccc(NS(=O)(=O)c2cc(NC(=O)/C=C/c3cccs3)ccc2N2CCOCC2)cc1	–	50	–	–	–	–
COC(=O)c1c(NC(=O)C2COc3ccccc3O2)sc2c1CCN(C(C)=O)C2 (centres undefined)	–	–	–	55	–	–
Nc1nc(-c2cccnc2)nn1C(=O)c1ccccc1Cl	–	–	–	–	–	–
Cc1cc(-c2nn(-c3ccccc3)cc2/C=C2\SC(N)=NC2=O)ccc1OC(C)C	–	78	–	–	–	–
Cc1cccc(OCC(=O)Nc2cc(S(=O)(=O)N3CCCCC3)ccc2N2CCN(C)CC2)c1	–	–	–	–	85	–
Cc1ccc(COn2c(-c3ccc(Cl)cc3)nc3ccc([N+](=O)[O-])cc32)cc1	–	–	–	–	–	–
O=C(CNC(=O)c1ccco1)N/N=C/c1ccccc1[N+](=O)[O-]	–	–	–	–	–	–
Cc1cc(C)c(-c2c(O)c3c(n(C)c2=O)CC(C)(C)CC3=O)c(C)c1	–	–	–	–	–	–
SMILES	CF NFkB inh	Peg3 promoter	HIF-2a inh	TWEAK-Fn14 inh	TROY signal inh	KKLEB tox
Cc1nn2cc(-c3ccccc3)nc2s1	–	–	–	57	–	–
O=C(NCCOc1ccccc1)c1ccc2c(c1)OCO2	–	–	–	94	63	–
CCOC(=O)c1sc2nc(C)nc(NCCc3ccccn3)c2c1C	–	–	–	–	–	–
Cn1c(Cn2c(=O)sc3ccccc32)nnc1SCc1ccccc1F	–	–	–	–	–	–
Cn1c(=O)c(C#N)c(-c2ccc(F)cc2)c2cc(C(=O)c3cc(Cl)cc(Cl)c3O)cnc21	–	–	–	57	67	–
Cc1ccc(S(=O)(=O)N2CCOCC2)cc1NC(=O)COc1ccc(C(=O)c2ccccc2)cc1	–	61	–	–	–	–
CN(C)CCCN(C(=O)c1ccc(S(=O)(=O)N2CCc3ccccc32)cc1)c1nc2c(Cl)cccc2s1	–	–	–	–	–	–
Cc1ccnc(N2CCC(C(=O)NCc3ccc(F)cc3)CC2)n1	–	–	–	–	–	–
CCOC(=O)C(Cc1nc(OCc2ccccc2)cc(OCc2ccccc2)n1)=NO	–	55	–	–	–	–
CC(C)n1nc(C(=O)Oc2ccc(Cl)cc2)c2ccccc2c1=O	–	–	–	51.1	–	–
[O-]/C(=C(\C(=S)Nc1cccc2ccccc12)[n+]1cccc(CO)c1)c1ccc(Cl)s1	–	–	–	–	–	–
CC(C)(C)NNC(=S)Nc1cccc(F)c1	–	–	–	–	–	–
CC(=O)C1=C(O)C(=O)N(Cc2ccccc2)C1c1ccccc1F (centres undefined)	–	–	–	–	–	–
CCCCN(C(=O)c1ccco1)c1c(N)n(CCC)c(=O)[nH]c1=O	–	–	–	–	–	–
O=C(c1cc(-c2ccc(Cl)cc2)on1)N1CCOCC1	–	–	–	51	–	–
Oc1ccc(Cl)cc1Sc1cc(Cl)ccc1O	63	71	–	73	62	–
C(=N\Nc1nc(-c2cccnc2)nc2ccccc12)/c1ccccc1	–	–	–	–	–	–
CCC/C(=N\NC(=O)C1CC1)c1ccccc1	–	–	–	–	–	–
CC1=NN(c2ccc(C)c(C)c2)C(=O)/C1=C\C=C\c1ccc([N+](=O)[O-])o1	–	87.6	–	86.4	–	–
Cc1ccc(/C=C2\SC(=S)N(CCCC(=O)Nc3cc(C)on3)C2=O)cc1	–	–	69	73	–	–
O=C(O)C1C2C=CC(C2)C1C(=O)Nc1ccc2c(c1)OCCO2 (centres undefined)	–	–	–	65	52	–
Cc1cc(C(=O)CN2CCC(C)CC2)c(C)n1-c1ccccc1F	–	–	–	82	80	–
Oc1ccc(C[C@H]2CNC(=S)N2CC2CCCN2C[C@H](Cc2ccccc2)N2C[C@H](Cc3ccc(O)cc3)N(CC3CCCCC3)C2=S)cc1 (some centres undefined)	–	96.8	–	–	–	–
COc1ccc(CCNC(=O)c2cc(C)oc2C)cc1OC	–	–	–	–	–	–
O=[N+]([O-])c1ccc(N2CCN(Cc3ccccc3)CC2)s1	–	–	–	–	–	–

Assay outcomes (PubChem)
